Screening results: PubChem, several laboratories
PolyA inhibitor – yeast polyadenylation inhibition; S. cerevisiae SKY197-pL101 polyadenylation reporter, beta-gal luminescence; efflux-impaired pdr1/pdr3 knockout yeast; score 100 = 6 SD above DMSO; activity score, % at 12 µM; 300,000 compounds, 0.02% hits; AID 1875;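 active = lowest replicate activity score at least 50, where 100 means six control SD above control mean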;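 also: yeast exposed to compound for 9 h at 30 °C; higher score means more reporter readthrough which indicates perturbed polyadenylation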
SKKanGAS inh – blocks kanamycin growth of S. pyogenes SKKanGAS strain. BacTiter-Glo, 6 h. inhibition, % at 7.5 µM. 300,000 compounds, 1.3% hits. AID 1662;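 active = mean replicate score, as percent of positive control median, at least 50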;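 also: strain carries kanamycin resistance gene driven by streptokinase promoter and grows in 40 µg/ml kanamycin; loss of luminescence reflects streptokinase promoter inhibition or plain growth inhibition; 0% = median of DMSO wells and 100% = positive control at its reference dose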
Yeast superoxide – yeast age-related superoxide inhibition as caloric restriction mimetic | 330,000 compounds, 0.18% hits | S. cerevisiae aged cells, superoxide DHE fluorescence; hits give low values | superoxide response (% of plate mean), % at 10 µM | AID 2690;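 active = superoxide response under a set limit, about three screen SD below normal, cut at about 65% in these data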;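 also: yeast aged for seven days with compound at 30 °C before DHE staining; 100% = average MFI of all compound-treated wells on the plate with controls excluded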
Platelet DG rel – modulates dense granule release in human platelets; human platelet-rich plasma, SFLLRN dense granule ATP release, luminescence; inhibition, %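 (compounds screened at 7.5 µM in platelet-rich plasma)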; 300,000 compounds, 0.22% hits; AID 1663;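 active = mean replicate score, as percent of positive control, at or above 50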
Calb FLC – C. albicans growth modulation with fluconazole; C. albicans CaCi-2 (fluconazole-resistant clinical isolate) + fluconazole, Alamar Blue growth, 48 h; growth inhibition, % (no concentration beside the values); AID 1979; 300,000 compounds, 0.57% hits;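 active = growth inhibition above about 58% in most replicates, limit read from the data, passing the limit was not always enough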;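 also: all wells also contain fluconazole at 8 µg/ml as a sub-toxic cotreatment; 0% = median of DMSO wells and 100% = median of geldanamycin control wells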
Superoxide pick – confirmation of caloric restriction mimetics inhibiting yeast age-related superoxide | shares compounds with Yeast superoxide | S. cerevisiae aging, superoxide DHE fluorescence; hits give low values | superoxide response (% of plate), % at 10 µM | 850 compounds, 1% hits;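 active = superoxide signal below 65% of the plate average of sample wells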;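 also: cells aged with compound for 7 days at 30 degrees C before staining; 100% equals mean DHE fluorescence of all compound wells on the plate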
DHE fluor count – DHE fluorescence interference, counter-screen artifact; shares compounds with Yeast superoxide; S. cerevisiae BY4741, flow cytometry; hits give low values; fluorescence response, % at 10 µM; 850 tested, under 10 active; AID 435000;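 active = fluorescence response below 15%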;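 also: percent of the mean fluorescence averaged over all compound wells on the plate; lower means stronger quenching of DHE signal or ROS scavenging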
Active calls of the source: *; ? = inconclusive; . = no result shown. Rows were chosen to be rich in hits. Some 2% of all compounds tested hit in one or more screens of this group.

SMILES	PolyA inhibitor	SKKanGAS inh	Yeast superoxide	Platelet DG rel	Calb FLC	Superoxide pick	DHE fluor count
CNC(=S)N1N=C(c2cccs2)CC1c1ccc(F)cc1 (stereo unspecified)	21.0	0.1	65.2*	-4.3	-12.2	107.3	94.5
O=C(/C=C\Nc1ccccn1)c1ccccc1	33.9	8.3	108.2	23.8	-33.9	.	.
CNS(=O)(=O)c1cc(-c2nnc(Nc3ccc(NC(C)=O)cc3)c3ccccc23)ccc1C	-3.4	9.8	51.0*	-3.6	3.0	104.5	96.0
COc1ccccc1NC(=O)COc1ccc2ccccc2c1	9.4	35.7	103.5	0.2	7.4	.	.
CC(C)C(=O)NC(=S)N(Cc1ccccc1)Cc1ccccc1	-20.5	-8.7	85.0	-0.2	?	.	.
COc1cccc(/C=C2\Sc3ccc(C(=O)NCc4cccnc4)cc3N(C)C2=O)c1	-12.4	38.1	98.4	0.9	5.9	.	.
O=C(NC(=S)Nc1ncc(Br)cc1Br)c1ccccc1	-7.2	-10.5	119.8	-7.1	-2.6	.	.
NC1=C(c2ccccc2)C(=O)NC1=O	?	-0.1	36.6*	-9.3	-4.8	99.1	106.2
CCOC(=O)NNc1ccccc1	4.3	3.0	77.5	-0.1	4.5	.	.
CC(=O)Nc1ccc(Nc2nnc(-c3ccc(C)c(S(=O)(=O)NCC4CCCO4)c3)c3ccccc23)cc1 (stereo unspecified)	1.6	11.0	86.2	3.6	-5.2	107.0	103.8
COc1ccc(NC(C)=O)cc1NC(=O)CSc1nnc(-c2ccc(F)cc2)n1N	-10.7	-8.9	93.4	10.9	4.4	111.3	106.4
COCc1ccc(C(=O)N2CCCC(C(=O)c3cc(F)ccc3F)C2)s1 (stereo unspecified)	-9.3	-5.8	103.2	1.6	6.8	.	.
Cc1nn(C)cc1C1C2=C(CC(C)(C)CC2=O)OC2=C1C(=O)CC(C)(C)C2	-0.4	1.3	96.8	9.1	-0.4	.	.
COCCCn1c(SCc2ccccc2)nc2cc(OC)c(OC)cc2c1=N	9.8	7.6	111.5	-5.1	15.7	.	.
CC(=O)c1c(C)oc2c1C(=O)c1ccccc1C2=O	-31.0	9.6	182.8	1.9	7.3	.	.
Cc1noc(C)c1CSCC(=O)OCc1nc2ccccc2c(=O)n1CC#N	-10.6	4.0	110.6	-2.8	1.5	.	.
O=C(Nc1ccc2c(c1)C(=O)NC2=O)c1ccc(S(=O)(=O)N2CCCC2)cc1	-16.5	-5.6	113.5	5.5	-0.8	.	.
Cc1ccccc1NC(=O)CSc1nnnn1C	-9.5	7.6	59.9*	-2.9	-4.9	101.3	94.1
COc1ccccc1-c1nnc(NC(=O)c2ccc(S(=O)(=O)N(C)CC3CCCO3)cc2)o1 (stereo unspecified)	0.5	54.3*	94.2	-4.0	27.9	94.2	96.2
CC(C)NC(=S)NC(=O)c1ccc(Cl)cc1Cl	-5.4	0.9	101.2	-6.0	-8.6	.	.
Cc1ccc(CSc2ncnc3onc(C)c23)cc1	-45.2	11.6	58.5*	0.6	-14.5	111.6	110.6
CN(CC1CCCO1)S(=O)(=O)c1ccc(C(=O)Nc2nnc(-c3ccccc3)o2)cc1 (stereo unspecified)	10.3	83.6*	92.7	-18.3	45.3	104.8	122.5
CCOc1ccc(S(=O)(=O)Nc2cc(SCC(=O)O)c(O)c3ccccc23)cc1	3.6	13.9	122.7	-1.1	1.6	.	.
CN(Cc1ccno1)Cc1cn(Cc2ccccc2)nc1-c1ccc2c(c1)OCO2	6.0	2.6	85.1	10.4	13.6	.	.
CN(c1ccccc1)S(=O)(=O)c1ccc(C(=O)Nc2nnc(C3CC3)o2)cc1	-8.0	9.6	94.7	-0.6	-12.6	97.7	99.9
O=S(=O)(c1ccc(Cl)s1)N1CCC(Cc2ccccc2)CC1	-20.7	4.5	62.3*	-2.9	6.8	106.2	103.3
COc1ccc(-c2noc(-c3ccc4c(c3)OCO4)n2)cc1	-7.3	2.2	102.3	2.3	20.4	.	.
CC(NC(=O)c1cc2ccccc2oc1=O)c1ccccc1 (stereo unspecified)	4.4	1.3	99.4	5.5	4.8	.	.
Cc1ccc(N2C(=O)C3C(C2=O)C2C=CC3C23CC3)c([N+](=O)[O-])c1 (stereo unspecified)	4.8	7.9	97.0	4.3	-8.1	.	.
